# Measurements published in ChEMBL document CHEMBL3988442, “University of Dundee, Small-Polar-MMV Screening Library” (2021).
# For some assays here: Measured potencies and affinities stand elsewhere.
# Legend:
# Parameters in all cases: scale not given: direction of the effect not stated beside the values
# [1] = target: Protein translocase subunit SecA (Escherichia coli (strain K12)) (UniProt P10408); test: Assay to Identify E. coli SecA ATPase Inhibitors; type: functional; settings: 30 µM
# [2] = target: T1, Ubiquitin-activating enzyme e1, putative (Leishmania donovani (strain BPK282A1)) (UniProt E9BSI1); test: Leishmania donovani Ubiquitin Activating Enzyme (LdE1); type: functional; settings: 30 µM
# T1 sequence (whole entry): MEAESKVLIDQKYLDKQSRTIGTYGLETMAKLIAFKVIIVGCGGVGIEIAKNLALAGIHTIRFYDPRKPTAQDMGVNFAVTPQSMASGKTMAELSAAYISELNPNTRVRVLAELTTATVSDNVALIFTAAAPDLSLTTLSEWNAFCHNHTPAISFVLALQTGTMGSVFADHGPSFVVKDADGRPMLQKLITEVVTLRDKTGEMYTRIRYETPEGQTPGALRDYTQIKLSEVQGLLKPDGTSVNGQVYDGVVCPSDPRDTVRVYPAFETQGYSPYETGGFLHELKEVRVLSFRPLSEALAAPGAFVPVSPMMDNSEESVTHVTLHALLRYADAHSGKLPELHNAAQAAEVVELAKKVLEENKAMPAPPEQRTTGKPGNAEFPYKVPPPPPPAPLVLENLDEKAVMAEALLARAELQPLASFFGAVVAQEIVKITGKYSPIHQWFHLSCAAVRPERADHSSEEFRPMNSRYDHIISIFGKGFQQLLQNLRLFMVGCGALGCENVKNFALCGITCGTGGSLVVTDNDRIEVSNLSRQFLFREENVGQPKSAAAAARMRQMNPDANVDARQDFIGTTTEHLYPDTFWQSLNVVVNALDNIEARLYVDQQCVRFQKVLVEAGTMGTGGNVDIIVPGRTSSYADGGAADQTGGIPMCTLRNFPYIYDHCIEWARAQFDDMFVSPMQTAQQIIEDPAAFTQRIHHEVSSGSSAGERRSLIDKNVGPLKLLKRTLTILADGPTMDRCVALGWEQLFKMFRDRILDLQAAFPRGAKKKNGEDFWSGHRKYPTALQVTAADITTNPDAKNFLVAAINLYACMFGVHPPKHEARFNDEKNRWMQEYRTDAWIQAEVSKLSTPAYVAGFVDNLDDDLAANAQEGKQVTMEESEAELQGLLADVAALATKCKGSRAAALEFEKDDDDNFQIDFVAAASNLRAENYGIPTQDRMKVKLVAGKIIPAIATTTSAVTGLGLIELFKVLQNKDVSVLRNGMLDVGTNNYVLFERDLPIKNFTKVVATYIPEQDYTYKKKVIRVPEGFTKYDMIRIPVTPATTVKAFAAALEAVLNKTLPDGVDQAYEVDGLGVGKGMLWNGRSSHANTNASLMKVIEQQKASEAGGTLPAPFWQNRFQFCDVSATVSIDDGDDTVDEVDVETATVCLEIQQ
# [3] = target: AMP-activated protein kinase, AMPK (Homo sapiens) (UniProt P54646+O43741+P54619+Q9UGJ0+Q9Y478+Q13131+Q9UGI9); test: AMP-dependent Kinase enzyme assay. An in vitro enzyme assay that detects ADP turnover that is directly proportional to AMPK activity. This uses naive AMPK that is activated during the assay with MK-8722; type: functional; settings: 30 µM
# [4] = target: Sialic acid-binding Ig-like lectin 9 (Homo sapiens) (UniProt Q9Y336); test: Hs-Siglec9 ALPHAscreen SOP 20170721; settings: 10 µM
# Chain of Sialic acid-binding Ig-like lectin 9 (Homo sapiens) (Q9Y336 whole entry): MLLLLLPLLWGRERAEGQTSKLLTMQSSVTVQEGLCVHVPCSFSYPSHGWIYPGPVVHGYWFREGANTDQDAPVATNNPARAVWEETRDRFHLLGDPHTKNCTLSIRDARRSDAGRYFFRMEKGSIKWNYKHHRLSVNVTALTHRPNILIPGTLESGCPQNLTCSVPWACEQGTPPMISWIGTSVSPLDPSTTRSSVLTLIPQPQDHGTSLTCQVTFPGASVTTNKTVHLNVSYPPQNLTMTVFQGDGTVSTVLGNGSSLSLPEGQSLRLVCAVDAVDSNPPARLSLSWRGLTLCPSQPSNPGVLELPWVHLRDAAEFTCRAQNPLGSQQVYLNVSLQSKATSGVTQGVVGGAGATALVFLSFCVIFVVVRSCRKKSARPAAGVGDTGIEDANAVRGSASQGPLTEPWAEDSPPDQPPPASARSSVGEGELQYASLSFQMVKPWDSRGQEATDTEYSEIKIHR
# Trypanosoma cruzi = test: Trypanosoma cruzi phosphomannomutase and mannose-1-phosphate guanylyltransferase assay; type: functional; settings: 10 µM
# [5] = target: T2, Arginase-2, mitochondrial (Homo sapiens) (UniProt P78540); test: in vitro enzyme assay to detect the production of urea directly proportional to the activity of Arginase II; type: functional; settings: 33.3 µM; also: in the data most compounds retested in dose-response had high values
# T2 sequence (whole entry): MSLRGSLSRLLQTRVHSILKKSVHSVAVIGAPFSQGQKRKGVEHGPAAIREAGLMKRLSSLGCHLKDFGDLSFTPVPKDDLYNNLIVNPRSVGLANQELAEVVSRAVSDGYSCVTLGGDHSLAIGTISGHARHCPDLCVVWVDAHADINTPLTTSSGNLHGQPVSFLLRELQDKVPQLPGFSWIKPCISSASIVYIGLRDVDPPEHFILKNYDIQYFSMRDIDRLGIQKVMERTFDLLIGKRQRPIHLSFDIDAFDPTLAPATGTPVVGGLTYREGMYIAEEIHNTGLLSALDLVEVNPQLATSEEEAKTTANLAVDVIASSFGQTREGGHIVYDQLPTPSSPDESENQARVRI
# [6] = target: T3, Proteasome subunit beta (Trypanosoma cruzi) (UniProt O96673); test: Trypanosoma cruzi proteasome chymotrypsin-like activity (TcProtChymo) assay.; also: in the data most compounds retested in dose-response had high values; type: functional; settings: 9.37 µM
# T3 sequence (whole entry): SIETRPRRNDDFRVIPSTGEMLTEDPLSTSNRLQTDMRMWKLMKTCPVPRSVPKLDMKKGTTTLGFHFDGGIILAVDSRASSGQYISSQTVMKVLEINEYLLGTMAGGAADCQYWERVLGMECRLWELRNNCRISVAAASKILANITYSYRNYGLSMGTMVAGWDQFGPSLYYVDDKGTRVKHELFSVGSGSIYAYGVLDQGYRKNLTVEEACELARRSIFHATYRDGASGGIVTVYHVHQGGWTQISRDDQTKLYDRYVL
# Homo sapiens = species: Homo sapiens; test: To identify inhibition of the IFN signalling (Jak-Stat) pathway via expression of an eGFP reporter gene under the control of an IFN-stimulated response element (ISRE) containing MxA promoter.; type: functional; settings: 30 µM
# [7] = target: T4, Tyrosyl-tRNA synthetase, putative (Trypanosoma cruzi (strain CL Brener)) (UniProt Q4DSP6); test: Trypanosoma cruzi tyrosyl tRNA synthetase (TcYRS) _High Tyrosine SOP; type: functional; settings: 30 µM; also: in the data most compounds retested in dose-response had high values
# T4 sequence (whole entry): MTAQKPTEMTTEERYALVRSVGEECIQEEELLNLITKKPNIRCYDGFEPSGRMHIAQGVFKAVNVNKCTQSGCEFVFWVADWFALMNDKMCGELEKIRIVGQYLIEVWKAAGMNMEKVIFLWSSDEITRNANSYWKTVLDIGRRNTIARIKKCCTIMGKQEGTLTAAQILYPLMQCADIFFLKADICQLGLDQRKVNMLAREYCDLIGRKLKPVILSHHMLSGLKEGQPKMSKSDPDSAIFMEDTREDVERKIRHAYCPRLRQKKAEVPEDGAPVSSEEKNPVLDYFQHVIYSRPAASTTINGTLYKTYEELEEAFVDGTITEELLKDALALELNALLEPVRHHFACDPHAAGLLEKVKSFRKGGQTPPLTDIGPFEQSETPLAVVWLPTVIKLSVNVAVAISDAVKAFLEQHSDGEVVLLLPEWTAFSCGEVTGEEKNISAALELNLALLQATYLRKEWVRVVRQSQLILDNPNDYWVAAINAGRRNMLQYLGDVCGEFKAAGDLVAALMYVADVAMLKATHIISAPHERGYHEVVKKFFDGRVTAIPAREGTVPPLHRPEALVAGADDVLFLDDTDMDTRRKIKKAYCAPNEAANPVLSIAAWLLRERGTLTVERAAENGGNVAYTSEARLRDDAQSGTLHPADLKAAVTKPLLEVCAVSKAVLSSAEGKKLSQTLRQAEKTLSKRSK
# [8] = target: T4, Tyrosyl-tRNA synthetase, putative (Trypanosoma cruzi (strain CL Brener)); test: Trypanosoma cruzi tyrosyl tRNA synthetase (TcYRS) SOP; type: functional; settings: 30 µM
# [9] = target: Chromo domain-containing protein 1 (Saccharomyces cerevisiae (strain ATCC 204508 / S288c) (Baker's yeast)) (UniProt P32657); test: ScCHD-1 Enzyme Inhibition Assay; type: functional; settings: 30 µM; also: in the data most compounds retested in dose-response had high values
# Chain of Chromo domain-containing protein 1 (Saccharomyces cerevisiae (strain ATCC 204508 / S288c) (Baker's yeast)) (P32657 whole entry, the tested form may be a part): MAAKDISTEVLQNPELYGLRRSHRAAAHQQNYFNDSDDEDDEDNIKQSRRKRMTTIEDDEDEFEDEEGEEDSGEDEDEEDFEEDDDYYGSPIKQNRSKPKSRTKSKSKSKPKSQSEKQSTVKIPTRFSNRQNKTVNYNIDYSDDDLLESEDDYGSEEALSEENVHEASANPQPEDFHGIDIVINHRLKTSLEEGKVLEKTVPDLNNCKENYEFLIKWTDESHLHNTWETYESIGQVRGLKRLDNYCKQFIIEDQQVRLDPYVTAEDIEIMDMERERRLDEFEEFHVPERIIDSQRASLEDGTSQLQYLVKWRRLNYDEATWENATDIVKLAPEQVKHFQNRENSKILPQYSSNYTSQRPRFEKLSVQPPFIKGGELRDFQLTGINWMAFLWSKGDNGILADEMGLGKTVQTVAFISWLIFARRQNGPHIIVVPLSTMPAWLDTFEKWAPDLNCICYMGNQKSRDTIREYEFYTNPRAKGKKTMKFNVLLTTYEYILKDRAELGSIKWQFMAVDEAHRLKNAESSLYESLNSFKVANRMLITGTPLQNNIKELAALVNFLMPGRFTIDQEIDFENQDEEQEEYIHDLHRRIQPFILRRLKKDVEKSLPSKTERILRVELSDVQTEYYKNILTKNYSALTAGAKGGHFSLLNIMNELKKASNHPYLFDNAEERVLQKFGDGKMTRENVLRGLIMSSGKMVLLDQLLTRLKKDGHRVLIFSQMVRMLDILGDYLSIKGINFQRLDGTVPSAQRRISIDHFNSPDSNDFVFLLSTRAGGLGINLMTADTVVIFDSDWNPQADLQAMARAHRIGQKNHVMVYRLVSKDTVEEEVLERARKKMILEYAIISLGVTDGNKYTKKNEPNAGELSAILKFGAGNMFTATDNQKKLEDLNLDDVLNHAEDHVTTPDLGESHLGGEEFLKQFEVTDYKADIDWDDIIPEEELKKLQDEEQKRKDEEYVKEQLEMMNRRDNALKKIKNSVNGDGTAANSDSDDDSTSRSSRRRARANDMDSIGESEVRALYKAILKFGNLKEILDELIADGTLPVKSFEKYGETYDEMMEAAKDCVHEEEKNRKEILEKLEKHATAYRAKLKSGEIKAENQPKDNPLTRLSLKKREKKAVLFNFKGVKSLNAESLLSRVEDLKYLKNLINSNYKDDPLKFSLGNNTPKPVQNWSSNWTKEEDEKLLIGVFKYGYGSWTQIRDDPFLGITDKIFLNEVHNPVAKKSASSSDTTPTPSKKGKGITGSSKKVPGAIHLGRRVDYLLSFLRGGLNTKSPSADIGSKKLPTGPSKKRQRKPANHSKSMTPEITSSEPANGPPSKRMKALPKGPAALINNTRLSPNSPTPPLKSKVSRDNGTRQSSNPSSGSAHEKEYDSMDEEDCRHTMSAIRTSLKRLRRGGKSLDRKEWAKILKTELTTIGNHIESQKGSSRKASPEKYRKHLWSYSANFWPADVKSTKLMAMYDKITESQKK
# Chain of Protein translocase subunit SecA (Escherichia coli (strain K12)) (P10408 whole entry): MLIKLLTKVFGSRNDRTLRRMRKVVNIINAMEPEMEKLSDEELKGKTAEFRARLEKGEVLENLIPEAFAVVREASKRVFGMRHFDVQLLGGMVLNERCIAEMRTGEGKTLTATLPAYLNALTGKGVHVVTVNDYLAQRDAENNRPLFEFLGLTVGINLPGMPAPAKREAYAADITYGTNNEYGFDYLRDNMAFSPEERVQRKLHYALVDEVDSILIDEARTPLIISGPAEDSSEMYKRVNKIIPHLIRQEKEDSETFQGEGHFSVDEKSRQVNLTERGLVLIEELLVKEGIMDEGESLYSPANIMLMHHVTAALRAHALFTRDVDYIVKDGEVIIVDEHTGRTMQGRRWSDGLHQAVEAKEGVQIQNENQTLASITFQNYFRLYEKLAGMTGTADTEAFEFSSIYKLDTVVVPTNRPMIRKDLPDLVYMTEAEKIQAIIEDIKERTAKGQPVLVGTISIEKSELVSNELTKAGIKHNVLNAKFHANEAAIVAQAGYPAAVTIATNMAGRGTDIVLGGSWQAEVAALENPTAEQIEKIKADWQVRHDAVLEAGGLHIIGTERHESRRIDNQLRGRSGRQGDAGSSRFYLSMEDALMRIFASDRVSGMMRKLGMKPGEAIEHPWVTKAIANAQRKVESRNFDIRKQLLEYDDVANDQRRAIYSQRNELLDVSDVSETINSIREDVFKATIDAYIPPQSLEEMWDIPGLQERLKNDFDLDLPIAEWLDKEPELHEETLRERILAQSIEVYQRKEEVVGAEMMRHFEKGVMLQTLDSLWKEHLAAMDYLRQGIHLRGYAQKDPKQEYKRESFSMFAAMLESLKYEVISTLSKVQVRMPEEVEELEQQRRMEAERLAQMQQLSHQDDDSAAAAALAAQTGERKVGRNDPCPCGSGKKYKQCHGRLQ
Compound,Percent Effect [1],Percent Effect [2],Percent Effect [3],Percent Effect [4],Percent Effect (Trypanosoma cruzi),Percent Effect [5],Percent Effect [6],Percent Effect (Homo sapiens),Percent Effect [7],Percent Effect [8],Percent Effect [9]
Cc1ccc2c(ccn2CCC(=O)N2CCC(C(N)=O)CC2)c1,-2.26%,6.67%,6.01%,7.91%,-0.393%,-12.2%,16.6%,-3.73%,5.29%,7.69%,-3.32%
COc1ccc(CCN2CCCC(Cn3nc(C)nc3C)C2)cc1 (stereo not given),-1.76%,-11.4%,-0.842%,1.01%,2.77%,-2.8%,8.58%,-4.76%,8.33%,10.1%,-19.5%
COCCOc1ncccc1C(=O)Nc1ccc(-n2cncn2)c(F)c1,-2.86%,10.5%,0.415%,9.57%,0%,0%,17.5%,-26.4%,7.35%,12.2%,-9.99%
Cc1cccc(NC2CCN(C(=O)Nc3cc(F)cc(F)c3)CC2)n1,-9.91%,7.59%,-1.53%,14.7%,12.4%,-4.18%,4.34%,27.7%,-0.493%,13.9%,-7.84%
c1ccc(OCCCN2CCN(c3ccc4nncn4n3)CC2)cc1,-7.97%,-18.2%,-5.57%,15.6%,8.61%,-5.69%,17.6%,47.8%,18.4%,24.4%,-1.5%
CC(C)NC(=O)Nc1ccc(CS(=O)(=O)C(C)(C)C)cc1,-3.43%,2.63%,7.37%,5.76%,-2.82%,-2.37%,23.1%,7.3%,2.13%,10.4%,-2.88%
COC1CCCN(C(=O)Nc2nc(C)n(C)n2)C1 (stereo not given),-4.33%,8%,-6.08%,5.49%,1.27%,1.56%,11.2%,14.3%,6.01%,6.17%,-6.37%
Cc1cccc(CN2C(=O)CO[C@@H]3CN(CCO)C[C@H]32)c1,1.05%,10.8%,-5.9%,-3.44%,4.88%,26.2%,12.1%,10.1%,6.93%,8.54%,1.31%
CSCC(=O)N1C[C@H]2CC[C@@H]1CN(Cc1ccccc1)C2,-2.57%,8.22%,14.1%,-0.0854%,0%,0.455%,10.8%,15.3%,11.8%,12.5%,-6.22%
COCCN1CCC(CNC(=O)c2cc(C)cc(C)c2)C1 (stereo not given),-6.49%,10.5%,-7.62%,15.5%,6.26%,-1.8%,8.88%,-10.5%,6.4%,13.6%,-4.84%
